In PubChem BioAssay AID463190 (Sanford-Burnham Center for Chemical Genomics, 2010) one finds inhibition data, which are given here for 61 compounds.

The campaign covered roughly 330,000 compounds. About 7,300 (2.2%) were called active. This is one part of a sample in which actives are shown more often than they occur.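 The calls were made as follows: active = inhibition of at least 40%; inactive = the rest.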

The inhibition is the relative decrease from the control value, in per cent.

This test in a line: growth inhibition of tim10-1 ts yeast – luminescence, uHTS, primary screen (AID 463190).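 Also: mutant grown at 25 °C; 0% = DMSO wells with yeast and 100% = wells holding no yeast.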 The conditions noted are these: S. cerevisiae tim10-1 ts strain growth, BacTiter-Glo, 24 h; at 20 µM; active compounds read high.
With `Cc1ccc(Nc2c(F)c(F)c(F)c(F)c2C(=O)O)c(C)c1`, the inhibition is -6.12% (inactive).

On to `O=C(c1cnc(Cl)c(Cl)c1)N1CCN(S(=O)(=O)c2ccc(F)cc2)CC1`, for which the inhibition is 3.46% (inactive).

With `O=[N+]([O-])c1cc(C(F)(F)F)ccc1NN=C1CCCC1`, the inhibition is -6.28% (inactive).

`O=C(CCNS(=O)(=O)c1ccccc1C(F)(F)F)NCc1ccc2c(c1)OCO2`: the inhibition was 23.1% (inactive).

In the case of `COc1ccc(-c2ccc3nnc(SCC(=O)Nc4ccc(NC(C)=O)cc4)n3n2)cc1`, the inhibition was -13% (inactive).

With `Cc1ccc(NC(=O)NC(=O)N(C2CCCCC2)S(=O)(=O)c2ccccc2)cc1`, the inhibition was 13.6% (inactive).

With `CCC(=O)c1ccc(OCC(=O)N(CC)CC2COc3ccccc3O2)cc1` (stereo unspecified), the inhibition is 18.9% (inactive).

`CCc1ccc(C(CNc2nc(C(F)(F)F)nc3ccccc23)N(C)C)cc1` (stereo unspecified): the inhibition was 29.3% (inactive).

As for `O=C(c1ccco1)N1CCN(C(=O)c2cc(-c3ccccc3F)no2)CC1`, the inhibition is 26% (inactive).

Take `O=C(NNc1c2ccccc2nc2ccccc12)c1cc2ccccc2cc1O`: the inhibition is 48.9% (active).

With `C/C(=N/NC(=S)Nc1ccccc1)c1ccc2c(c1)OCO2`, the inhibition is 36.6% (inactive).

Consider `Brc1ccc(-c2nnc(-c3ccccc3)o2)o1`, for which the inhibition is -6.79% (inactive).

With `CCOC(=O)c1ccc(NC(=O)CS(=O)(=O)c2cn(CC)c3ccccc23)cc1`, the inhibition was 14.8% (inactive).

On to `CC(NC(=O)CN(C)S(=O)(=O)c1ccc(F)cc1)C1CC2CCC1C2` (stereo unspecified), for which the inhibition was 25.6% (inactive).

Take `COc1ccc(/C=C/C(=O)Nc2c(C)nn(C)c2C)cc1COc1ccc(Br)cc1`: the inhibition was 29.4% (inactive).

Consider `CCOC(=O)C1Cn2c(nc3c(c2=O)C(C)(CC)Cc2ccccc2-3)S1` (stereo unspecified), for which the inhibition is 40.7% (active).

In the case of `CCOc1cccc(-c2nnc(SCC(=O)NC3CC3)n2C)c1`, the inhibition was 6.04% (inactive).

Consider `COc1ccc(-n2nc(C(=O)NCC(=O)N3CCN(c4ccccc4OC)CC3)c3ccccc3c2=O)c(OC)c1`, for which the inhibition was 1.49% (inactive).

In the case of `Cn1c(=O)n(Cc2ccco2)c(=N)c2c3c(sc21)CCCC3`, the inhibition was 12.5% (inactive).

As for `O=C(CN1CCN(C2CCCCC2)CC1)Nc1ccccc1N1CCCCC1`, the inhibition was -10.4% (inactive).

Regarding `CC(=O)c1cc2c(cc1NC(=O)Cn1nc(-c3ccc(F)cc3)ccc1=O)OCO2`, the inhibition is 16.5% (inactive).

For `COc1cc(C2C(C(=O)Nc3ccccc3OC)=C(C)Nc3ncnn32)ccc1O` (stereo unspecified), the inhibition is 8.15% (inactive).

`CC(C)N(C(=O)Cn1cc(S(=O)(=O)CC(=O)N2CCOCC2)c2ccccc21)C(C)C`: the inhibition was -3.3% (inactive).

Consider `CCn1c(/C=C/c2ccc([N+](=O)[O-])o2)nc2ccccc2c1=O`, for which the inhibition is 69.9% (active).

Regarding `Cc1nn(Cc2ccccc2)c2c1C(c1ccccc1)C(C#N)=C(N)O2` (stereo unspecified), the inhibition is 30.9% (inactive).

On to `O=C(Cc1nc2ccccc2[nH]c1=O)c1ccc(Cl)cc1`, for which the inhibition was 5.58% (inactive).

Take `O=c1nc(N/N=C/c2ccco2)cn[nH]1`: the inhibition is 17.8% (inactive).

Turning to `CCN(CC(=O)Nc1ccccc1C(=O)NC1CC1)Cc1cccs1`, the inhibition was 17.5% (inactive).

As to `Cc1cccc(NC(=O)c2ccc([N+](=O)[O-])o2)c1`, the inhibition was 58% (active).

Consider `CN(C)CCCN(Cc1cc2cc3c(cc2[nH]c1=O)OCCO3)C(=O)NC1CCCCC1`, for which the inhibition was 7.7% (inactive).

In the case of `CCOc1cccc(-c2nn3c(-c4ccccn4)nnc3s2)c1`, the inhibition was 42% (active).

Take `CC(C)CNC(=S)Nc1ccc(F)cc1`: the inhibition was 0.34% (inactive).

For the compound `COC(C[C@@H]1O[C@@H]1C(=O)[C@H](C)OCc1ccccc1)OC`, the inhibition is -17.2% (inactive).

`S=c1[nH]nc(CSCc2ccc(Cl)cc2Cl)n1-c1ccccc1`: the inhibition was 41.3% (active).

As to `O=C(O/N=C(/c1ccccc1)c1ccncc1)c1ccccc1[N+](=O)[O-]`, the inhibition is 41.3% (active).

With `CN(CC(=O)Nc1ccc(F)cc1)C(=O)c1ccc(-c2ccc(Cl)cc2)o1`, the inhibition was 21.8% (inactive).

For `O=C(CN1CCN(c2nc(-c3ccccc3)cs2)CC1)NCc1ccc2c(c1)OCO2`, the inhibition is 30.8% (inactive).

On to `Clc1cccc(-c2nc(NCC3CCCO3)c3ccccc3n2)c1` (stereo unspecified), for which the inhibition was 17.9% (inactive).

In the case of `CC(C)(C)OC(=O)C1=C(CO)CS[C@@H]2[C@H](NC(=O)Cc3ccccc3)C(=O)N12`, the inhibition is 9.18% (inactive).

As to `CCc1[nH]nc(C(=O)N2CCCC(CO)(Cc3ccc(F)cc3F)C2)c1C` (stereo unspecified), the inhibition was 24.1% (inactive).

In the case of `O=C(Nc1ccc(Br)cn1)c1ccc([N+](=O)[O-])cc1Cl`, the inhibition was 7.02% (inactive).

Take `O=C(Nc1nnc(SCc2c(Cl)cccc2Cl)s1)C1CCCO1` (stereo unspecified): the inhibition is 42.5% (active).

Regarding `N/C(=N\OC(=O)N1c2ccccc2Sc2ccccc21)c1ccc(Br)cc1`, the inhibition was 8.49% (inactive).

As to `Cc1cccc(NS(=O)(=O)c2cccc(C(=O)NNC(=O)c3ccccc3O)c2)c1`, the inhibition was 21.6% (inactive).

On to `COc1ccc(-c2nnc(SCC(=O)c3ccco3)n2-c2ccccc2)cc1`, for which the inhibition is 23.4% (inactive).

Take `CCN1/C(=C\c2ccc3ccccc3[n+]2CC)Sc2cc(C)ccc21`: the inhibition was 65.2% (active).

On to `Nc1nc(-c2ccccc2)cc(-c2ccccc2)n1`, for which the inhibition is 41.6% (active).

As for `CCOC(=O)C1(S(=O)(=O)c2ccc(Cl)cc2)CCN(Cc2ccccc2)CC1`, the inhibition is 39.5% (inactive).

As for `CCOC(=O)c1c(C)oc2cc(Br)c(OCC(N)=O)cc12`, the inhibition is 1.54% (inactive).

On to `Cc1cc(N)n2nc(-c3ccc(C(C)(C)C)cc3)cc2n1`, for which the inhibition is 57% (active).

For `CCn1cc(CNC(=O)c2cc([N+](=O)[O-])c(C)c([N+](=O)[O-])c2)cn1`, the inhibition was 14.3% (inactive).

For `CCN=C1S/C(=C\c2cc(Br)ccc2OCC(=O)OCC)C(=O)N1CC`, the inhibition is 25.5% (inactive).

Take `COc1ccc(C(=O)NC(=S)Nc2ccccc2N2CCN(S(C)(=O)=O)CC2)cc1OC`: the inhibition was 25% (inactive).

Regarding `CCOc1ccc2oc(C(=O)N(CC)CC(=O)Nc3ccc(NC(C)=O)cc3)c(C)c2c1`, the inhibition was 16.8% (inactive).

On to `O=C(NCCc1ccc(F)cc1)c1ccc(S(=O)(=O)N2CCCCC2)cc1`, for which the inhibition was 41.8% (active).

Regarding `CCCCN(CCCC)CC(O)Cn1c2ccccc2c(=O)c2ccccc21` (stereo unspecified), the inhibition is 14.3% (inactive).

On to `CCOc1cc(/C=N/NC(=O)c2cc(-c3ccccc3)nc3ccccc23)ccc1O`, for which the inhibition was 11.6% (inactive).

As for `CC(C)(C)n1c(=O)[nH]c2c(c1=O)CCC2`, the inhibition is -3.65% (inactive).

`O=C(CNC(=O)c1ccccc1)Oc1ccc([N+](=O)[O-])cc1`: the inhibition is 3.17% (inactive).

Regarding `COc1ccccc1C1CCN(c2ccc([N+](=O)[O-])cn2)CC1`, the inhibition is 14.4% (inactive).

As for `O=c1[nH]n(-c2ccc([N+](=O)[O-])cc2)c(=O)c2ccccc12`, the inhibition was -4.91% (inactive).
